Laboratory results as given in PubChem BioAssay (NCATS).
Where “and” joins values, the source holds several entries; their conditions need not be identical. Identical values can stand only once. Inconclusive results are not listed. Calls of active or inactive are those of the source. Calls follow the shape of the dose curve; as a rule, active = well fitted inhibition curve with a large enough effect; inconclusive = small, poorly fitted or top-dose-only effect; inactive = flat fitted curve, though single readings scatter.

Tests used:
[1] = tested on: CRL-7250; test: Cytotoxic Profiling of Annotated Libraries Using Quantitative High-Throughput Screening (AID 1296008); details: Five cell lines viability, CellTiter-Glo ATP luminescence, 48-72 h; max response: stronger effect = lower value; also: potency is read from the fitted curve at half-maximal effect; as to max response: % is scaled to controls: 0 for no effect and ±100 for the full control effect
In short: (§1)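 Compounds were pin-transferred onto cells and incubated 48 or 72 hr at 37 degree Celsius, 95% humidity. CellTiter-Glo was added, plates sat 10 min at room temperature, then ATP-coupled luminescence was imaged as the viability read-out.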

[2] = tested on: HEK293; test: as above; details: Five cell lines viability, CellTiter-Glo ATP luminescence, 48-72 h; max response: stronger effect = lower value
In short: as §1

[3] = tested on: HaCat; test: as above; details: Five cell lines viability, CellTiter-Glo ATP luminescence, 48-72 h; max response: stronger effect = lower value
In short: as §1

[4] = tested on: KB-3-1; test: as above; details: Five cell lines viability, CellTiter-Glo ATP luminescence, 48-72 h; max response: stronger effect = lower value
In short: as §1

[5] = tested on: NIH3T3; test: as above; details: Five cell lines viability, CellTiter-Glo ATP luminescence, 48-72 h; max response: stronger effect = lower value
In short: as §1

[6] = tested on: HACAT; test: qHTS assay to identify novel small-molecules to repurpose for Merkel cell carcinoma treatment (AID 1296009); details: MCC and control cell lines, CellTiter-Glo viability, 72 h; at 44.8 µM (top of the series) unless noted
In short: (§2)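 qHTS format: cells treated with library compounds in DMSO across 8 (NPC) or 11 (MIPE) concentrations. Readout after 72 hr at 37 degree celsius was CellTiter-Glo luminescence.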

[7] = tested on: MCC-13; test: as above; details: MCC and control cell lines, CellTiter-Glo viability, 72 h; series mostly up to 46 µM
In short: as §2

[8] = tested on: W2; test: qHTS profiling for inhibitors of Plasmodium falciparum proliferation (AID 504749); also: potency is read from the fitted curve at half-maximal effect; details: P. falciparum in erythrocytes, SYBR Green DNA, 72 h; series mostly up to 28.7 µM
In short: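 Parasite proliferation within erythrocytes, 72 h exposure. Endpoint: SYBR Green I fluorescence after overnight lysis at room temperature. Controls: 0.29 uM artemisinin, DMSO.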

[9] = tested on: MCC-26; test: qHTS assay to identify novel small-molecules to repurpose for Merkel cell carcinoma treatment (AID 1296009); details: MCC and control cell lines, CellTiter-Glo viability, 72 h; series mostly up to 46 µM
In short: as §2

[10] = tested on: HEK293T; test: as above; details: MCC and control cell lines, CellTiter-Glo viability, 72 h; at 44.8 µM (top of the series) unless noted
In short: as §2
Also: nearly all actives have a fitted effect of over 60% in size.

CC(=C(CCOC(=O)C(C)C)SSC(CCOC(=O)C(C)C)=C(C)N(C=O)Cc1cnc(C)nc1N)N(C=O)Cc1cnc(C)nc1N
inactive: max response [1] 0.406% | max response [2] -4.89% | outcome [3] | max response [4] 1.98% | outcome [5] | outcome [6] | Potency [7]

CC(=O)Nc1ccc(S(=O)(=O)Nc2ccc([N+](=O)[O-])cc2)cc1
inactive: Potency [8] | max response [1] -4.42% | max response [2] -4.06% | outcome [3] | max response [4] 15% | max response [5] 3.15% | outcome [6] | Potency [7] | Potency [9]

NC(=S)N/N=C/c1cccnc1
inactive: max response [1] -6.1% | max response [2] -29.1% | max response [3] 1.46% | max response [4] 2.69% | max response [5] 1.77% | Potency [7] | Potency [9]

O=C1C(=O)c2ccccc2C(O)=C1C1CCC(c2ccc(Cl)cc2)CC1 (stereo unspecified)
inactive: max response [1] 1.68% | max response [2] 0.597% | max response [3] -2.46% | max response [4] -5.6% | max response [5] 2.17% | Potency [7] | Potency [9]

COc1ccc(C(=O)c2ccccc2O)c(O)c1
inactive: outcome [1] | max response [2] -10.9% | max response [3] 4.59% | max response [4] -2.05% | max response [5] 1.03% | Potency [7] | Potency [9]

CCN(CC)CCOc1ccccc1C(=O)CCc1ccccc1
inactive: max response [1] -0.916% | outcome [3] | max response [4] -2.43% | max response [5] -3.4% | outcome [6] | Potency [7]
active: Potency [8] 2.13 µM | Potency [2] 11.9 µM

NCCNc1cccc2ccccc12
inactive: max response [1] -3.59% | max response [2] -7.17% | max response [3] -24.9% | max response [4] -12.5% | max response [5] 0.794% | Potency [7] | Potency [9]

CN(C)CCC[C@@]1(c2ccc(F)cc2)OCc2cc(C#N)ccc21
inactive: max response [1] -3.32% | max response [2] -9.91% | max response [3] -13.9% | max response [4] -13.4% | max response [5] 0.771% | Potency [7] | Potency [9]

CCN1CCN(C(=O)N[C@@H](C(=O)N[C@@H]2C(=O)N3C(C(=O)O)=C(CSc4nnnn4C)CS[C@H]23)c2ccc(O)cc2)C(=O)C1=O
inactive: max response [1] 3.23% | max response [2] -4.75% | max response [3] -2.57% | max response [4] -4.94% | max response [5] -3.36% | Potency [7]

O=C1[C@H](CC[C@H](O)c2ccc(F)cc2)[C@@H](c2ccc(O)cc2)N1c1ccc(F)cc1
inactive: max response [1] 1.5% | outcome [1] | max response [3] -6.94% and -19.1% | max response [4] -8.72% and 5.64% | max response [5] -18.6% and -29.1% | Potency [7] | Potency [9]

COc1cc(N)c(Cl)cc1C(=O)NC1CCN(Cc2ccccc2)CC1
inactive: outcome [1] | max response [2] -8.36% | max response [3] 1.83% | max response [4] 3.83% | max response [5] -4.33% | Potency [7] | Potency [9]

O=[N+]([O-])c1cccc(S(=O)(=O)NCCNS(=O)(=O)c2cccc([N+](=O)[O-])c2)c1
inactive: outcome [1] | max response [2] -16% | max response [3] 0.408% | max response [4] 2.2% | max response [5] -4.18% | Potency [7] | Potency [9]

CCc1oc2ccccc2c1C(=O)c1cc(Br)c(O)c(Br)c1
inactive: Potency [8] | max response [1] 0.197% | max response [2] -23.3% | outcome [3] | max response [4] -3.26% | max response [5] -25.3% | outcome [6] | Potency [7] | Potency [9]

COc1ccc(CCN(C)CCCN2CCc3cc(OC)c(OC)cc3CC2=O)cc1OC
inactive: max response [1] -0.711% | outcome [2] | max response [3] -7.19% | max response [4] -10.8% | max response [5] 3.6% | outcome [10] | Potency [7] | Potency [9]

CCC(CC)(CC(=O)Nc1cccc(/C=C/c2nc(C3CCC3)cs2)c1)C(=O)O
inactive: Potency [8] | max response [1] 2.29% | max response [2] -8.39% | outcome [3] | max response [4] -22.9% | max response [5] 2.57% | outcome [6] | Potency [7]

CC(CNC1CCCCC1)OC(=O)c1ccccc1 (stereo unspecified)
inactive: max response [1] -16.2% | max response [2] -47.9% | max response [3] -18.5% | max response [4] 3.78% | max response [5] 0.669% | Potency [7] | Potency [9]

Clc1cccc(C(c2ccc3nc[nH]c3c2)n2ccnc2)c1 (stereo unspecified)
inactive: max response [1] -3.34% | max response [2] 1.25% | max response [3] -3.24% | max response [4] 11.8% | max response [5] -0.487% | Potency [7]

CCN(CC)CCNC(=O)c1cc(Br)c(N)cc1OC
inactive: max response [1] 3.66% | max response [2] -7.62% | max response [3] -11.9% | max response [4] -23.2% | max response [5] -9.42% | Potency [7] | Potency [9]
